Measured values: article PMC4081100, “A DNA-binding-site landscape and regulatory network analysis for NAC transcription factors in Arabidopsis thaliana”

Legend:
Test in all cases: universal protein binding microarray (PBM); transcription factors of Arabidopsis thaliana; high values mean tight binding
Settings in all cases: protein: recombinant; tags: GST; chain copies: 2; dsDNA, one strand shown
[1] = biological target: T1, GST-ANAC092(1-176) (Arabidopsis thaliana, UniProt Q9FKA0 1-176)
T1 sequence: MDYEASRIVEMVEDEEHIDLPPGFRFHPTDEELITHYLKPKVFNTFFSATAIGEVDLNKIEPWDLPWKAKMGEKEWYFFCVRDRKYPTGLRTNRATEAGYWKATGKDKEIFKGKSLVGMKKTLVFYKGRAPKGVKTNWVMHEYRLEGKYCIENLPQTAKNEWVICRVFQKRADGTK
Outline: (§1)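 GST-tagged proteins (NAC-domain, full-length or DNA-binding-domain) were induced in cells, with zinc acetate supplied for zinc-finger proteins, then purified on glutathione–Sepharose 4B. Each was tested in duplicate at 200 to 500 nM final on custom all-10-mer Agilent 4 × 180K arrays rendered double-stranded by primer extension. The binding value is the normalised enrichment score (E-score) across gapped and ungapped 8-mers.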

[2] = biological target: GST-NTL6(1-168) (Arabidopsis thaliana, UniProt Q9SCK6 1-168)
Outline: as §1

[3] = biological target: T2, GST-ANAC019 NAC domain (Arabidopsis thaliana, UniProt Q9C932 14-162)
T2 sequence: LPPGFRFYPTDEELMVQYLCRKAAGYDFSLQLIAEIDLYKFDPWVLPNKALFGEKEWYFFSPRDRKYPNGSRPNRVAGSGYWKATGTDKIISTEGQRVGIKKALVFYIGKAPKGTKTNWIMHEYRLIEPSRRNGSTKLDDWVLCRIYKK
Outline: as §1

[4] = biological target: T3, GST-ANAC055(1-171) (Arabidopsis thaliana, UniProt Q9LDY8 1-171)
T3 sequence: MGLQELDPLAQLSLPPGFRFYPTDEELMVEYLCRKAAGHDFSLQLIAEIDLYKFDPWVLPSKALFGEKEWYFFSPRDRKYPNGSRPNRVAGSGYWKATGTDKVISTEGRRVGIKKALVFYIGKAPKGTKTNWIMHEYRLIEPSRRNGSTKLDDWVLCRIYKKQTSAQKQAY
Outline: as §1

[5] = biological target: T4, GST-ATAF1 NAC domain (Arabidopsis thaliana, UniProt Q39013 7-158)
T4 sequence: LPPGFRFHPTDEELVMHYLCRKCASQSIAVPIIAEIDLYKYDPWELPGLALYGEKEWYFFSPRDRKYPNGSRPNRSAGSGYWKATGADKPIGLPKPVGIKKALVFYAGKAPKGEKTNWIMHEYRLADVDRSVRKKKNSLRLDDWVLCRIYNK
Outline: as §1

[6] = biological target: T5, GST-ANAC092(1-285) full length (Arabidopsis thaliana, UniProt Q9FKA0 1-285)
T5 sequence: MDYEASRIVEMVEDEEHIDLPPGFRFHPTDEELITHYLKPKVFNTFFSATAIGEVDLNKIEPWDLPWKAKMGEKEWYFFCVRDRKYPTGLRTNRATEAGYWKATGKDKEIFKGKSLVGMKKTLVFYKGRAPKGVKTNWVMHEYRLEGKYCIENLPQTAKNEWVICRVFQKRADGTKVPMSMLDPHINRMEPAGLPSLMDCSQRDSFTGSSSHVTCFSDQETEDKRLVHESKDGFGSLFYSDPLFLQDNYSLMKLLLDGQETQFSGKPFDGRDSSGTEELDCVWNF
Outline: as §1

[7] = biological target: T6, GST-NAP(1-166) (Arabidopsis thaliana, UniProt O49255 1-166)
T6 sequence: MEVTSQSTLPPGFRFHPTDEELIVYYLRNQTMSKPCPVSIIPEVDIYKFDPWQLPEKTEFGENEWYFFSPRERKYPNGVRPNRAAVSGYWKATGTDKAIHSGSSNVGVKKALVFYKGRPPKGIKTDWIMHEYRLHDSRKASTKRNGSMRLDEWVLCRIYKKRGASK
Outline: as §1

[8] = biological target: T7, GST-NTL8 NAC domain (Arabidopsis thaliana, UniProt Q9XIN7 14-156)
T7 sequence: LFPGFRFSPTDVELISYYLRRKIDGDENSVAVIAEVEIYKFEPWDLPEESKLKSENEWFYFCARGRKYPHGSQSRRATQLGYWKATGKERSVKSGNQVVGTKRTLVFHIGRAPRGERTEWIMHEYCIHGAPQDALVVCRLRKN
Outline: as §1

[9] = biological target: T8, GST-SND1(1-203) (Arabidopsis thaliana, UniProt Q9LPI7 1-203)
T8 sequence: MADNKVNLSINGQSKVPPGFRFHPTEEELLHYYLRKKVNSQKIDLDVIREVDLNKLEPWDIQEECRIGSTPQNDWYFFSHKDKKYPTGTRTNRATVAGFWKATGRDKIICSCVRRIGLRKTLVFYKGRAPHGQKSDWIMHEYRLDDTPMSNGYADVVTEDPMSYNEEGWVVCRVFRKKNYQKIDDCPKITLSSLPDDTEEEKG
Outline: as §1

[10] = biological target: T9, GST-VND3 NAC domain (Arabidopsis thaliana, UniProt Q9FH59 12-162)
T9 sequence: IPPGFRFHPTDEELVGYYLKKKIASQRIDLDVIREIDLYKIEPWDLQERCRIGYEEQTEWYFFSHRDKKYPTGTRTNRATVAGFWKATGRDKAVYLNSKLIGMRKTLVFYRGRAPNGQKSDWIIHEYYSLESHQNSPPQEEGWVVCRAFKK
Outline: as §1

[11] = biological target: T10, GST-VND7 NAC domain (Arabidopsis thaliana, UniProt Q9C8W9 9-158)
T10 sequence: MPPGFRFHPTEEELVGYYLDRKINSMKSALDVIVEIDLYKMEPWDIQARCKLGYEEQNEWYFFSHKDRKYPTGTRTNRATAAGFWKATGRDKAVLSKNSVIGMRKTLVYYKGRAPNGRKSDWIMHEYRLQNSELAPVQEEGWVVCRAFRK
Outline: as §1

[12] = biological target: T11, GST-NST2(1-184) (Arabidopsis thaliana, UniProt Q9M274 1-184)
T11 sequence: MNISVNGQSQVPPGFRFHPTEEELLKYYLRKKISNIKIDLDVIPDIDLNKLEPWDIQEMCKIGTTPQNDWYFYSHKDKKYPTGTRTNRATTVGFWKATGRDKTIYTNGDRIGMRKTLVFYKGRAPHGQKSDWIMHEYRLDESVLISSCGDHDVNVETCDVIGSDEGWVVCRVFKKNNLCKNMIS
Outline: as §1

Chain of GST-NTL6(1-168) (Q9SCK6 1-168): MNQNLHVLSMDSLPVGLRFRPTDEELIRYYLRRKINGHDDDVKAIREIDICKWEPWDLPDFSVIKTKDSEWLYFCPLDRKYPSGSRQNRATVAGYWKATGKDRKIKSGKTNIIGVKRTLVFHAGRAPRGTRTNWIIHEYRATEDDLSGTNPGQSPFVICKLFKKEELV

Sequence | binding signal [1] [E-score] | binding signal [2] [E-score] | binding signal [3] [E-score] | binding signal [4] [E-score] | binding signal [5] [E-score] | binding signal [6] [E-score] | binding signal [7] [E-score] | binding signal [8] [E-score] | binding signal [9] [E-score] | binding signal [10] [E-score] | binding signal [11] [E-score] | binding signal [12] [E-score]
AGGGAAAA | 0.22 | 0.201 | 0.131 | 0.111 | 0.187 | 0.0865 | 0.117 | 0.416 | 0.115 | 0.0874 | 0.192 | –
TACGTAAA | 0.427 | 0.095 | 0.43 | 0.384 | 0.377 | 0.444 | 0.399 | 0.172 | 0.43 | 0.421 | 0.43 | 0.261
ACTTAACC | 0.197 | 0.402 | 0.17 | 0.115 | 0.132 | 0.186 | – | 0.243 | 0.221 | 0.203 | 0.209 | 0.164
GGAAGTAA | 0.249 | 0.404 | 0.151 | 0.104 | 0.123 | 0.307 | – | 0.203 | 0.259 | 0.133 | 0.0641 | 0.248
ACGTAACT | 0.443 | 0.174 | 0.48 | 0.451 | 0.444 | 0.424 | 0.474 | 0.247 | 0.325 | 0.466 | 0.474 | 0.251
AGGAAACG | 0.207 | 0.125 | 0.0614 | 0.149 | 0.208 | 0.132 | 0.183 | 0.451 | 0.224 | 0.109 | 0.112 | 0.132
TAAGTTAA | 0.191 | 0.418 | 0.132 | 0.0747 | 0.157 | 0.3 | – | – | 0.297 | 0.188 | 0.0557 | 0.184
CAAGTTAC | 0.371 | 0.256 | 0.163 | 0.178 | 0.134 | 0.411 | 0.144 | 0.167 | 0.323 | 0.254 | 0.184 | 0.238
GTTAAGCA | 0.131 | 0.408 | 0.0907 | 0.0654 | 0.119 | 0.153 | – | – | 0.223 | 0.143 | 0.0676 | 0.209
GAAGTAAA | 0.214 | 0.409 | 0.0501 | 0.107 | 0.211 | 0.305 | – | 0.222 | 0.329 | 0.179 | 0.18 | 0.224
ACAAGTAA | 0.41 | 0.25 | 0.125 | 0.236 | 0.238 | 0.439 | – | – | 0.257 | 0.249 | 0.0784 | 0.288
AAAGGAAA | 0.196 | 0.284 | 0.105 | 0.11 | 0.153 | 0.0862 | – | 0.457 | 0.225 | 0.166 | 0.134 | 0.179
AATTCCGT | 0.274 | 0.169 | 0.456 | 0.429 | 0.358 | 0.247 | 0.379 | 0.105 | 0.122 | 0.414 | 0.382 | 0.179
GAAACGTA | 0.355 | 0.0734 | 0.241 | 0.219 | 0.224 | 0.411 | 0.223 | 0.288 | 0.435 | 0.332 | 0.268 | 0.212
AGTAAGTA | 0.145 | 0.415 | 0.133 | 0.199 | 0.14 | 0.184 | – | – | 0.137 | 0.275 | 0.083 | 0.218
ACGTAACC | 0.442 | 0.149 | 0.389 | 0.412 | 0.389 | 0.463 | 0.43 | 0.328 | 0.392 | 0.409 | 0.414 | 0.338
GTACGCAA | 0.482 | 0.121 | 0.445 | 0.411 | 0.407 | 0.487 | 0.456 | 0.0545 | 0.47 | 0.413 | 0.437 | 0.394
AAGGAAAT | 0.191 | 0.384 | 0.147 | 0.0899 | 0.122 | 0.163 | 0.06 | 0.466 | 0.258 | 0.144 | 0.0723 | 0.15
AGAAGGAA | 0.192 | 0.417 | 0.0646 | 0.117 | 0.149 | 0.156 | – | 0.379 | 0.157 | 0.0779 | 0.0759 | 0.177
GAAGGTAA | 0.174 | 0.329 | 0.158 | 0.111 | 0.22 | 0.25 | – | 0.463 | 0.227 | 0.148 | 0.141 | 0.255
GCAAGTAA | 0.339 | 0.409 | 0.211 | 0.198 | 0.151 | 0.415 | 0.056 | 0.264 | 0.352 | 0.231 | 0.232 | 0.223
AAGTAATC | 0.348 | 0.414 | 0.144 | 0.154 | 0.22 | 0.37 | – | 0.328 | 0.347 | 0.188 | 0.136 | 0.285
AAGGGTAA | 0.117 | 0.194 | 0.127 | 0.0999 | 0.0524 | 0.134 | 0.117 | 0.444 | 0.117 | 0.223 | 0.0677 | 0.126
ACGCAAGT | 0.424 | 0.121 | 0.277 | 0.295 | 0.295 | 0.444 | 0.356 | 0.0671 | 0.406 | 0.375 | 0.366 | 0.291
CTTACGCA | 0.359 | 0.0871 | 0.265 | 0.199 | 0.187 | 0.389 | 0.243 | 0.111 | 0.429 | 0.255 | 0.295 | 0.278
TTACGAAA | 0.396 | 0.121 | 0.248 | 0.221 | 0.278 | 0.409 | 0.087 | 0.067 | 0.434 | 0.26 | 0.233 | 0.227
AAACGTAA | 0.261 | 0.216 | 0.268 | 0.325 | 0.296 | 0.378 | 0.294 | 0.154 | 0.435 | 0.344 | 0.294 | 0.302
ACGGAAAC | 0.325 | 0.205 | 0.412 | 0.388 | 0.209 | 0.345 | 0.305 | 0.243 | 0.191 | 0.349 | 0.361 | 0.242
